Screening results deposited in PubChem by National Center for Advancing Translational Sciences (NCATS).
The sample as a whole holds a higher share of hits than the screen did.
NTMT1 inhibitor = blocks human N-terminal methyltransferase 1 activity | Potency, µM (highest dose often 114 µM), actives largely listed as inhibitors | NTMT1 MTase-Glo SAH luminescence, purified enzyme | hit rate 2.5% among 59,000 | AID 1645870; further: nearly all actives have a fitted effect of over 65% in size
B2AR arrestin ag = ADRB2 beta-arrestin recruitment. Potency, µM (titrated, usually from 46.1 µM), usual class: activators. 44,000 tested, under 10 active. P07550. HTLA Tango cells, beta-arrestin recruitment, luciferase luminescence, 18 h. AID 1347077
Target sequence (P07550 whole entry, looked up): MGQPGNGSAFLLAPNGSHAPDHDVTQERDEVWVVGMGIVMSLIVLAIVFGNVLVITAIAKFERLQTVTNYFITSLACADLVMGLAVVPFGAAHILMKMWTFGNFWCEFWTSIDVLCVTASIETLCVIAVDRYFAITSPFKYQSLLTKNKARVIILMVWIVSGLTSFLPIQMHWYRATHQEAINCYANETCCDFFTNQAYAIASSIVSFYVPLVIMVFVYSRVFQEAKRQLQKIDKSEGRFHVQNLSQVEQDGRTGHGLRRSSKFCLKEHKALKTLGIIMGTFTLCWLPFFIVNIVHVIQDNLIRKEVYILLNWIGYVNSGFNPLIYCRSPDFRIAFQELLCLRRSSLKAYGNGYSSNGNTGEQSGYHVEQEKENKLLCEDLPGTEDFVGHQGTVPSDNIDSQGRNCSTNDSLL
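Receptor–beta-arrestin recruitment read by tTA-responsive luciferase: compound titrations (up to 46 µM) incubated 18 h with Tango cells, then luminescent substrate 15 min at room temperature. Concentration-response fits classified by r2, efficacy and activity.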
TSG101-PTAP inh = blocks PTAP binding to human TSG101, validation; Q99816; Fluorescence polarization, FITC-PTAP peptide/Tsg101, 20 min; Potency, µM (doses to about 115 µM), usual class: inhibitors; 44,000 tested, under 10 active; AID 1347069
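Fluorescence polarization binding of Tsg101 binding domain (10 uM final) to FITC-labeled PTAP-motif peptide (50 nM final) in HEPES pH 7.5/NaCl/Tween 20/EDTA/TCEP buffer; 20 min at r.t. Actives by curve class, <25 µM, efficacy <60% inhibition.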
GALC G270D act = galactocerebrosidase G270D activity enhancement, cell-based | hit rate 0.1% among 45,000 | Potency, µM (titrated, usually from 57.5 µM), hits mostly activators | P54803 | 145M-Twi-hGALC-G270D cells (Twitcher mouse brain line with human GALC G270D), HMU-beta-Gal fluorescence, 48 h; further: nearly all actives have a fitted effect of over 65% in size
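Brain-derived Twitcher mouse 145M-Twi cells stably expressing human GALC-G270D or wild-type GALC, treated live, then residual GALC activity read by fluorescence of HMU-b-Gal substrate (0.1 mM final) in citrate-phosphate buffer pH 5.2 with sodium taurocholate. Signal increase indicates enhancement.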
GALK inhibitor = GALK (human) enzyme inhibition; 44,000 tested, under 10 active; Potency, µM (series often up to 57.5 µM), hits mostly inhibitors; recombinant GALK, Kinase-Glo ATP luminescence, 1 h
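Compounds were pinned into ATP buffer, then GALK-galactose mix was added (final 5 nM enzyme, 35 uM ATP, 100 uM galactose, pH 8.0). After 1 h at room temperature, Kinase-Glo Plus was added and luminescence read.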
FH mod = Identification of activators of human fumarate hydratase by quantitative high-throughput screening; Fumarate hydratase, mitochondrial (Homo sapiens), P07954; AID 1347055, 2019; Potency, µM (series often up to 79.9 µM), actives largely listed as inhibitors; FH coupled MDH/diaphorase resazurin fluorescence, 15 min; hit rate 0.22% among 54,000; further: the screen sought activators but most active calls are inhibition curves; nearly all actives have a fitted effect of over 45% in size
Each line names hits and unclear results; the compound was inactive in the other large screens; ! = not active in a repeat. The call rests on the fitted dose curve; in most records, active means well fitted curve in the direction sought with a large enough effect; inconclusive means small, poorly fitted or top-dose-only effect, or another doubt; inactive means no such curve, though single readings can be large; an effect the other way counts as inactive or inconclusive.

Cc1nc(Nc2ncc(C(=O)Nc3c(C)cccc3Cl)s2)cc(N2CCN(CCO)CC2)n1	NTMT1 inhibitor 22µM! (no result: B2AR arrestin ag, TSG101-PTAP inh, GALK inhibitor)
CCN(CC)CCNC(=O)c1c(C)[nH]c(/C=C2\C(=O)Nc3ccc(Cl)cc32)c1C	NTMT1 inhibitor 25µM (no result: B2AR arrestin ag, TSG101-PTAP inh, GALC G270D act, GALK inhibitor)
Cc1ccc(/C=C/c2nc3ccccc3[nH]2)cc1	NTMT1 inhibitor 5µM
Cc1oc(-c2cccc(Cl)c2)nc1CN1CCC(C(=O)NCCCN2CCN(c3ccc(F)cc3)CC2)CC1	NTMT1 inhibitor inconclusive
Cc1ccc(OCCn2c(CCNC(=O)c3ccco3)nc3ccccc32)cc1	none (no result: B2AR arrestin ag, TSG101-PTAP inh, GALC G270D act, GALK inhibitor, FH mod)
Cc1ccc(/C=C/c2nc3ccccc3n2S(=O)(=O)c2ccc(Br)cc2)cc1	NTMT1 inhibitor inconclusive
CCCN(CCC)CCCNC(=O)c1cc2c(=O)n(C)c3ccccc3c2s1	NTMT1 inhibitor 50µM, FH mod inconclusive
Cc1nc(NCc2ccc(-c3cccnc3)cc2)c2ccccc2n1	none (no result: B2AR arrestin ag, TSG101-PTAP inh, GALC G270D act, GALK inhibitor, FH mod)
CCn1cc2nc(SCC(=O)Nc3ccc(C)cc3C)n(Cc3ccc(C)cc3)c(=O)c2n1	NTMT1 inhibitor 89µM
COc1ccc(C2=CC(c3ccccc3F)n3ncc(C(=O)Nc4ccc(C)cc4)c3N2)cc1 (stereo unspecified)	NTMT1 inhibitor inconclusive
CSc1ccc(/C=C/c2nc3ccccc3n2S(=O)(=O)c2cccc(Cl)c2)cc1	NTMT1 inhibitor 6.3µM
Cn1ccc2cc(-c3ccc4ncnc(NCc5ccc6c(c5)OCO6)c4c3)ccc21	none (no result: B2AR arrestin ag, TSG101-PTAP inh, GALC G270D act, GALK inhibitor, FH mod)
COc1ccc(CNC(=O)C2CCN(C(=O)c3cnn(-c4ccccc4)c3-n3cccc3)CC2)cc1	NTMT1 inhibitor 89µM
COC(=O)c1ccc(NC(=O)CCc2c(C)nc3c(c2C)c(=O)n(C)c(=O)n3C)cc1	none
Cc1[nH]cnc1CN1CCN(C(=O)N[C@@H](CC(C)C)C(=O)O)[C@@H](Cc2ccccc2)C1=O	none (no result: B2AR arrestin ag, TSG101-PTAP inh, GALC G270D act, GALK inhibitor, FH mod)
CN(C)c1ccc(O)c2c1C[C@H]1C[C@H]3[C@H](N(C)C)C(=O)C(C(N)=O)=C(O)[C@@]3(O)C(=O)C1=C2O	NTMT1 inhibitor 79µM! (no result: B2AR arrestin ag, TSG101-PTAP inh, GALK inhibitor)
CCc1cccc(NC(=O)CCc2c(C)nc3c(c2C)c(=O)n(C)c(=O)n3C)c1	NTMT1 inhibitor 89µM
CC1=C(/C=C/C(C)=C/C=C/C(C)=C/C(=O)O)C(C)(C)CCC1	NTMT1 inhibitor 79µM!, FH mod inconclusive (no result: B2AR arrestin ag, TSG101-PTAP inh, GALK inhibitor)
CCOc1ccc(-c2nc(CSCC(=O)NCc3ccc(C)cc3)c(C)o2)cc1	NTMT1 inhibitor 79µM
CCOc1ccc(CCNC(=O)CCc2c(C)nc3c(c(C)nn3-c3ccccc3)c2C)cc1OCC	NTMT1 inhibitor 89µM
CNc1oc(-c2cccc3ccccc23)nc1C(=O)Nc1cccc(C#N)c1	none (no result: B2AR arrestin ag, TSG101-PTAP inh, GALC G270D act, GALK inhibitor, FH mod)
Cc1cccc(CNc2ccnc(-c3ccc4ccccc4c3)n2)c1	none (no result: B2AR arrestin ag, TSG101-PTAP inh, GALC G270D act, GALK inhibitor, FH mod)
CN(C)C/C=C/C(=O)Nc1cccc(C(=O)Nc2cccc(Nc3ncc(Cl)c(-c4c[nH]c5ccccc45)n3)c2)c1	NTMT1 inhibitor inconclusive (no result: B2AR arrestin ag, TSG101-PTAP inh, GALC G270D act, GALK inhibitor)
Cc1oc(-c2ccc(Cl)cc2)nc1CN1CCC(C(=O)NCCCN2CCN(c3cccc(Cl)c3)CC2)CC1	NTMT1 inhibitor 79µM, FH mod inconclusive
CCc1ccccc1N1C(=O)N(Cc2cccc(Cl)c2)c2ccccc2S1(=O)=O	NTMT1 inhibitor 89µM
CC(C)(C)c1ccc(NC(=O)C2CCCN(c3cnccn3)C2)cc1 (stereo unspecified)	NTMT1 inhibitor 89µM, B2AR arrestin ag inconclusive
OC[C@H]1O[C@@H](n2cnc3c(NC4CCCC4)ncnc32)[C@H](O)C1O (stereo partly specified)	none (no result: NTMT1 inhibitor, B2AR arrestin ag, TSG101-PTAP inh, GALC G270D act, GALK inhibitor)
O=C(Nc1ncc(SCCN2CCCC2)s1)[C@]1(c2ccc(S(=O)(=O)C3CC3)cc2)C[C@H]1C1CCCCC1	none (no result: B2AR arrestin ag, TSG101-PTAP inh, GALC G270D act, GALK inhibitor, FH mod)
